Assay results reported in the supplement of paper PMC8728848.
The entries come from a sample that favours the strongest signals as a whole.

How the values were obtained:
Assay in all cases: glycan array binding signal (z-score within array); higher = stronger binding
Conditions in all cases: glycan notation: IUPAC condensed, linker removed
Fuc(a1-2)Gal = target: Fuc(a1-2)Gal
Summary of the method: (§1)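 The binding signal is a Z-score computed within each array. Data were drawn from 3228 arrays in the Consortium for Functional Glycomics database, restricted to those with a known protein sequence. Scores were averaged over arrays of the same protein sequence at different concentrations or buffers, and over linkers, and negative values can be taken as non-binding.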

[1] = target: Fuc(a1-2)Gal(b1-3)GlcNAc(b1-2)Man(a1-3)[Fuc(a1-2)Gal(b1-3)GlcNAc(b1-2)Man(a1-6)]Man(b1-4)GlcNAc(b1-4)[Fuc(a1-6)]GlcNAc
Summary of the method: as §1

[2] = target: Fuc(a1-2)Gal(b1-3)GlcNAc(b1-3)[Neu5Ac(a2-6)Gal(b1-4)GlcNAc(b1-6)]Gal(b1-4)Glc
Summary of the method: as §1

[3] = target: Fuc(a1-2)Gal(b1-3)GlcNAc6S
Summary of the method: as §1

[4] = target: Fuc(a1-2)Gal(b1-3)[Fuc(a1-4)]GlcNAc
Summary of the method: as §1

[5] = target: Fuc(a1-2)Gal(b1-4)GlcNAc(b1-2)Man
Summary of the method: as §1

[6] = target: Fuc(a1-2)Gal(b1-4)GlcNAc(b1-3)Gal(b1-4)GlcNAc(b1-3)Gal(b1-4)GlcNAc
Summary of the method: as §1

[7] = target: Fuc(a1-2)Gal(b1-4)[Fuc(a1-3)]GlcNAc(b1-2)[Fuc(a1-2)Gal(b1-4)[Fuc(a1-3)]GlcNAc(b1-4)]Man(a1-3)[Fuc(a1-2)Gal(b1-4)[Fuc(a1-3)]GlcNAc(b1-2)Man(a1-6)]Man(b1-4)GlcNAc(b1-4)GlcNAc
Summary of the method: as §1

[8] = target: Fuc(a1-2)[Gal(a1-3)]Gal(b1-3)GalNAc
Summary of the method: as §1

[9] = target: Fuc(a1-2)[Gal(a1-3)]Gal(b1-3)GlcNAc
Summary of the method: as §1

[10] = target: Fuc(a1-2)[Gal(a1-3)]Gal(b1-4)Glc
Summary of the method: as §1

[11] = target: Fuc(a1-2)[GalNAc(a1-3)]Gal(b1-4)GlcNAc(b1-6)GalNAc
Summary of the method: as §1

[12] = target: Fuc(a1-2)[GalNAc(a1-3)]Gal(b1-4)[Fuc(a1-3)]GlcNAc(b1-3)GalNAc
Summary of the method: as §1

[13] = target: Fuc(a1-3)[Gal3S(b1-4)]Glc
Summary of the method: as §1

Gal(a1-3)Gal(b1-4)GlcNAc = target: Gal(a1-3)Gal(b1-4)GlcNAc
Summary of the method: as §1

[14] = target: Gal(a1-3)[Gal(a1-4)]Gal(b1-4)GlcNAc
Summary of the method: as §1

[15] = target: Gal(b1-3)GalNAc(a1-3)[Fuc(a1-2)]Gal(b1-4)GlcNAc
Summary of the method: as §1

[16] = target: Gal(b1-3)GlcNAc(a1-6)Gal(b1-4)GlcNAc
Summary of the method: as §1

[17] = target: Gal(b1-3)GlcNAc(b1-3)Gal(b1-4)GlcNAc(b1-6)[Gal(b1-3)GlcNAc(b1-3)]Gal(b1-4)Glc
Summary of the method: as §1

[18] = target: Gal(b1-3)GlcNAc(b1-3)GalNAc
Summary of the method: as §1

[19] = target: Gal(b1-3)GlcNAc(b1-6)[Gal(b1-3)]GalNAc
Summary of the method: as §1

[20] = target: Gal(b1-3)[Fuc(a1-4)]GlcNAc(b1-2)Man
Summary of the method: as §1

[21] = target: Gal(b1-4)GlcNAc(b1-3)Gal(b1-4)Glc
Summary of the method: as §1

[22] = target: Gal(b1-4)GlcNAc(b1-3)Gal(b1-4)GlcNAc(b1-3)Gal(b1-4)GlcNAc(b1-3)Gal(b1-4)GlcNAc(b1-2)Man(a1-3)[Gal(b1-4)GlcNAc(b1-3)Gal(b1-4)GlcNAc(b1-3)Gal(b1-4)GlcNAc(b1-3)Gal(b1-4)GlcNAc(b1-2)Man(a1-6)]Man(b1-4)GlcNAc(b1-4)GlcNAc
Summary of the method: as §1

[23] = target: Gal(b1-4)GlcNAc(b1-3)Gal(b1-4)GlcNAc(b1-3)Gal(b1-4)GlcNAc(b1-3)Gal(b1-4)GlcNAc(b1-3)Gal(b1-4)GlcNAc(b1-2)Man(a1-3)[Gal(b1-4)GlcNAc(b1-3)Gal(b1-4)GlcNAc(b1-3)Gal(b1-4)GlcNAc(b1-3)Gal(b1-4)GlcNAc(b1-3)Gal(b1-4)GlcNAc(b1-2)Man(a1-6)]Man(b1-4)GlcNAc(b1-4)GlcNAc
Summary of the method: as §1

[24] = target: Gal(b1-4)GlcNAc(b1-3)Gal(b1-4)GlcNAc(b1-3)[Gal(b1-4)GlcNAc(b1-3)Gal(b1-4)GlcNAc(b1-6)]GalNAc
Summary of the method: as §1

GalNAc(b1-3)GlcNAc = target: GalNAc(b1-3)GlcNAc
Summary of the method: as §1

GalNAc(b1-4)GlcNAc = target: GalNAc(b1-4)GlcNAc
Summary of the method: as §1

[25] = target: GalNAc(b1-4)GlcNAc(b1-2)Man
Summary of the method: as §1

[26] = target: GlcNAc(a1-4)Gal(b1-4)GlcNAc(b1-3)Gal(b1-4)GlcNAc(b1-3)Gal(b1-4)GlcNAc
Summary of the method: as §1

[27] = target: GlcNAc(a1-6)Gal(b1-4)GlcNAc
Summary of the method: as §1

[28] = target: GlcNAc(b1-3)Gal(b1-4)GlcNAc(b1-2)[GlcNAc(b1-3)Gal(b1-4)GlcNAc(b1-6)]Man(a1-6)[GlcNAc(b1-3)Gal(b1-4)GlcNAc(b1-2)Man(a1-3)]Man(b1-4)GlcNAc(b1-4)GlcNAc
Summary of the method: as §1

[29] = target: GlcNAc(b1-3)Gal(b1-4)GlcNAc(b1-3)Gal(b1-4)GlcNAc(b1-2)Man(a1-3)[GlcNAc(b1-3)Gal(b1-4)GlcNAc(b1-3)Gal(b1-4)GlcNAc(b1-2)Man(a1-6)]Man(b1-4)GlcNAc(b1-4)[Fuc(a1-6)]GlcNAc
Summary of the method: as §1

[30] = target: GlcNAc(b1-4)Gal(b1-4)GlcNAc
Summary of the method: as §1

GlcNAc(b1-4)GlcNAc = target: GlcNAc(b1-4)GlcNAc
Summary of the method: as §1

[31] = target: GlcNAc(b1-4)GlcNAc(b1-4)GlcNAc(b1-4)GlcNAc(b1-4)GlcNAc
Summary of the method: as §1

[32] = target: Neu5Ac(a2-3)Gal(b1-3)GalNAc(b1-4)[Neu5Ac(a2-3)]Gal(b1-4)Glc
Summary of the method: as §1

[33] = target: Neu5Ac(a2-3)Gal(b1-3)[Fuc(a1-4)]GlcNAc(b1-3)Gal(b1-3)[Fuc(a1-4)]GlcNAc
Summary of the method: as §1

[34] = target: Neu5Ac(a2-3)Gal(b1-4)GlcNAc(b1-2)Man(a1-3)[Neu5Ac(a2-3)Gal(b1-4)GlcNAc(b1-2)Man(a1-6)]Man(b1-4)GlcNAc(b1-4)[Fuc(a1-6)]GlcNAc
Summary of the method: as §1

[35] = target: Neu5Ac(a2-3)Gal(b1-4)GlcNAc6S
Summary of the method: as §1

[36] = target: Neu5Ac(a2-3)[GalNAc(b1-4)]Gal(b1-4)GlcNAc
Summary of the method: as §1

Neu5Ac(a2-6)Gal(b1-4)Glc = target: Neu5Ac(a2-6)Gal(b1-4)Glc
Summary of the method: as §1

[37] = target: Neu5Ac(a2-6)Gal(b1-4)GlcNAc
Summary of the method: as §1

[38] = target: Neu5Ac(a2-6)Gal(b1-4)GlcNAc(b1-2)Man(a1-3)[GlcNAc(b1-2)Man(a1-6)]Man(b1-4)GlcNAc(b1-4)GlcNAc
Summary of the method: as §1

[39] = target: Neu5Ac(a2-6)Gal(b1-4)GlcNAc(b1-2)Man(a1-3)[Neu5Ac(a2-6)Gal(b1-4)GlcNAc(b1-2)Man(a1-6)]Man(b1-4)GlcNAc(b1-4)[Fuc(a1-6)]GlcNAc
Summary of the method: as §1

[40] = target: Neu5Ac(a2-6)Gal(b1-4)GlcNAc(b1-2)[Neu5Ac(a2-6)Gal(b1-4)GlcNAc(b1-4)]Man(a1-3)[GlcNAc(b1-4)][Neu5Ac(a2-6)Gal(b1-4)GlcNAc(b1-2)[Neu5Ac(a2-6)Gal(b1-4)GlcNAc(b1-6)]Man(a1-6)]Man(b1-4)GlcNAc(b1-4)GlcNAc
Summary of the method: as §1

[41] = target: Neu5Ac(a2-6)Gal(b1-4)GlcNAc(b1-3)[Neu5Ac(a2-6)Gal(b1-4)GlcNAc(b1-6)]GalNAc
Summary of the method: as §1

[42] = target: Neu5Ac(a2-6)Gal(b1-4)GlcNAc6S
Summary of the method: as §1

[43] = target: Neu5Ac(a2-6)GlcNAc(b1-4)GlcNAc(b1-4)GlcNAc
Summary of the method: as §1

[44] = target: Neu5Ac(a2-8)Neu5Ac(a2-3)Gal(b1-3)GalNAc(b1-4)[Neu5Ac(a2-8)Neu5Ac(a2-3)]Gal(b1-4)Glc
Summary of the method: as §1

Neu5Gc(a2-6)GalNAc = target: Neu5Gc(a2-6)GalNAc
Summary of the method: as §1

B1: AT1G15820(NC) (Arabidopsis thaliana) (protein)
chain: MAMAVSGAVLSGLGSSFLTGGKRGATALASGVGDAIAPFSFGSLLGTQLLLMGWVESKRWVDFFNPDSQSVEWATPWSKTAENFANYTGDQGYPGGRFFDPLGLAGKNRDGVYEPDFEKLERLKLAEIKHSRLAMVAMLIFYFEAGQGKTPLGALGL
glycan array binding signal (z-score) (Fuc(a1-2)Gal): 4.29
glycan array binding signal (z-score) [1]: 3.01
glycan array binding signal (z-score) [2]: -0.346
glycan array binding signal (z-score) [3]: -0.5
glycan array binding signal (z-score) [4]: -0.307
glycan array binding signal (z-score) [5]: 0.457
glycan array binding signal (z-score) [6]: -0.439
glycan array binding signal (z-score) [7]: -0.506
glycan array binding signal (z-score) [8]: 0.211
glycan array binding signal (z-score) [9]: -0.395
glycan array binding signal (z-score) [10]: -0.243
glycan array binding signal (z-score) [11]: -0.49
glycan array binding signal (z-score) [12]: 4.75
glycan array binding signal (z-score) [13]: -0.315
glycan array binding signal (z-score) (Gal(a1-3)Gal(b1-4)GlcNAc): -0.211
glycan array binding signal (z-score) [14]: 4.55
glycan array binding signal (z-score) [15]: -0.432
glycan array binding signal (z-score) [16]: -0.36
glycan array binding signal (z-score) [17]: 5.77
glycan array binding signal (z-score) [18]: -0.541
glycan array binding signal (z-score) [19]: -0.208
glycan array binding signal (z-score) [20]: -0.282
glycan array binding signal (z-score) [21]: 3.65
glycan array binding signal (z-score) [22]: 0.202
glycan array binding signal (z-score) [23]: 0.01
glycan array binding signal (z-score) [24]: 4.39
glycan array binding signal (z-score) (GalNAc(b1-3)GlcNAc): -0.221
glycan array binding signal (z-score) (GalNAc(b1-4)GlcNAc): 7.2
glycan array binding signal (z-score) [25]: -0.306
glycan array binding signal (z-score) [26]: -0.156
glycan array binding signal (z-score) [27]: -0.626
glycan array binding signal (z-score) [28]: 0.582
glycan array binding signal (z-score) [29]: 2.99
glycan array binding signal (z-score) [30]: 0.405
glycan array binding signal (z-score) (GlcNAc(b1-4)GlcNAc): -0.216
glycan array binding signal (z-score) [31]: 4.7
glycan array binding signal (z-score) [32]: -0.581
glycan array binding signal (z-score) [33]: -0.555
glycan array binding signal (z-score) [34]: -0.329
glycan array binding signal (z-score) [35]: -0.18
glycan array binding signal (z-score) [36]: -0.475
glycan array binding signal (z-score) (Neu5Ac(a2-6)Gal(b1-4)Glc): -0.637
glycan array binding signal (z-score) [37]: -0.363
glycan array binding signal (z-score) [38]: -0.052
glycan array binding signal (z-score) [39]: 0.316
glycan array binding signal (z-score) [40]: -0.4
glycan array binding signal (z-score) [41]: -0.424
glycan array binding signal (z-score) [42]: -0.322
glycan array binding signal (z-score) [43]: -0.481
glycan array binding signal (z-score) [44]: 5.08
glycan array binding signal (z-score) (Neu5Gc(a2-6)GalNAc): -0.493
